Measured values: PubChem BioAssay AID1159580 (chemical genetic matrix, 2015)
Where “and” joins values, the source holds several entries; their conditions need not be identical. Identical values can stand only once. The whole screen tested about 5,500 compounds, of which about 2,000 (36%) were called active. Another 18% or so got no clear call; they are omitted. Rule as the data show it: active = normalized growth mostly below about 0.91 (no sharp cut-off); inconclusive = no clear call, values can overlap the other calls; inactive = mostly above about 0.92. Some of the results follow.

Assay: chemical genetic growth profiling, strain panel (AID 1159580);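 also: tested at 20 µM; growth read once vehicle control cultures reached saturation at 30 °C; 1 = growth at the plate median or of vehicle wells; lower values mean less growth of the strain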
Conditions: S. cerevisiae deletion strains, growth OD

Measured: normalized growth

CCc1cccc2c3c([nH]c12)C(CC)(CC(=O)O)OCC3 (stereo not given)
inactive: locus YAL013W, strain DEP1, hits give low values 1.01 and 1.02 | locus YAL021C, strain ccr4, hits give low values 1.01 | locus YAL026C, strain drs2, hits give low values 0.983 | locus YAL030W, strain snc1, hits give low values 1 | locus YAL040C, strain CLN3, hits give low values 0.976 | locus YBL061C, strain skt5, hits give low values 0.979 | locus YBR009C, strain hhf1, hits give low values 1 | locus YBR021W, strain FUR4, hits give low values 1.01 | locus YBR023C, strain chs3, hits give low values 0.968 | locus YBR171W, strain sec66, hits give low values 0.959 | locus YBR229C, strain ROT2, hits give low values 1.01 | locus YBR231C, strain swc5, hits give low values 0.989 | locus YBR279W, strain paf1, hits give low values 0.987 | locus YCL011C, strain gbp2, hits give low values 1 | locus YCL016C, strain dcc1, hits give low values 1 | locus YCL029C, strain bik1, hits give low values 1.01 | locus YCL061C, strain MRC1 (second series), hits give low values 0.995 | locus YCL069W, strain vba3, hits give low values 0.976 | locus YCR088W, strain abp1, hits give low values 0.983 | locus YDL005C, strain med2, hits give low values 0.971 | locus YDL035C, strain GPR1, hits give low values 1 | locus YDL040C, strain nat1, hits give low values 0.976 | locus YDL074C, strain BRE1, hits give low values 1.02 | locus YDL101C, strain DUN1, hits give low values 1.02 | locus YDL134C, strain PPH21, hits give low values 1.01 | locus YDL185W, strain tfp1, hits give low values 1.01 | locus YDL192W, strain arf1, hits give low values 1.01 | locus YDR001C, strain nth1, hits give low values 0.966 | locus YDR069C, strain doa4, hits give low values 0.976 | locus YDR101C, strain arx1, hits give low values 1 | locus YDR137W, strain rgp1, hits give low values 0.964 | locus YDR150W, strain NUM1, hits give low values 1 and 0.999 | locus YDR159W, strain sac3, hits give low values 0.976 | locus YDR162C, strain NBP2, hits give low values 1.01 | locus YDR195W, strain ref2 0.896 | locus YDR297W, strain sur2, hits give low values 0.985 | locus YDR318W, strain mcm21, hits give low values 1.02 | locus YDR334W, strain swr1, hits give low values 0.951 | locus YDR335W, strain msn5, hits give low values 0.968 | locus YDR363W, strain ESC2, hits give low values 1.05 | locus YDR388W, hits give low values 1.01 | locus YDR392W, strain spt3, hits give low values 1.03 | locus YDR502C, strain sam2, hits give low values 0.986 | locus YEL003W, strain gim4, hits give low values 0.964 | locus YEL037C, strain rad23, hits give low values 0.968 | locus YEL061C, strain CIN8 (second series), hits give low values 0.965 | locus YEL061C, strain CIN8, hits give low values 1 | locus YER002W, strain NOP16, hits give low values 0.979 | locus YER015W, strain faa2, hits give low values 0.973 | locus YER016W, strain bim1, hits give low values 0.984 | locus YER110C, hits give low values 1 | locus YER111C, strain swi4, hits give low values 0.968 | locus YER155C, strain BEM2 (second series), hits give low values 0.979 | locus YER155C, strain BEM2, hits give low values 1.01 | locus YER167W, strain BCK2, hits give low values 1.01 | locus YFR010W, strain ubp6, hits give low values 0.984 | locus YGL078C, strain dbp3, hits give low values 0.99 | locus YGL086W, strain mad1, hits give low values 1.01 | locus YGL167C, strain pmr1, hits give low values 0.957 | locus YGL173C, strain kem1, hits give low values 0.993 | locus YGL227W, strain vid30, hits give low values 0.987 | locus YGL240W, strain doc1, hits give low values 0.982 | locus YGL248W, strain PDE1, hits give low values 1.01 | locus YGL253W, strain hxk2, hits give low values 0.98 | locus YGR078C, strain PAC10, hits give low values 1.02 | locus YGR135W, strain pre9, hits give low values 1 | locus YGR229C, strain SMI1, hits give low values 0.995 | locus YGR252W, strain gcn5, hits give low values 1 | locus YHR013C, strain ard1, hits give low values 0.985 | locus YHR027C, strain rpn1, hits give low values 0.997 | locus YHR030C, strain SLT2, hits give low values 1.01 and 0.971 | locus YHR079C, strain IRE1 (second series), hits give low values 1.01 | locus YHR079C, strain IRE1, hits give low values 0.965 | locus YHR094C, strain hxt1, hits give low values 1.01 | locus YHR129C, strain ARP1, hits give low values 1.01 | locus YHR142W, strain chs7, hits give low values 0.986 | locus YHR200W, strain rpn10, hits give low values 1 | locus YIL066C, strain RNR3, hits give low values 1.01 | locus YIL073C, strain SPO22, hits give low values 1.02 | locus YIL125W, strain kgd1, hits give low values 0.992 | locus YIR030C, strain dcg1, hits give low values 0.997 | locus YJL092W, strain hpr5, hits give low values 0.982 | locus YJL095W, strain BCK1 (second series), hits give low values 0.987 | locus YJL095W, strain BCK1, hits give low values 1.05 and 0.971 | locus YJL115W, strain asf1, hits give low values 0.98 | locus YJL129C, strain trk1, hits give low values 0.934 | locus YJL134W, strain LCB3, hits give low values 1.01 | locus YJL154C, strain vps35, hits give low values 0.981 | locus YJL164C, strain tpk1, hits give low values 1.01 | locus YJL166W, strain qcr8, hits give low values 0.984 | locus YJL168C, strain set2, hits give low values 1 | locus YJL187C, strain SWE1 (second series), hits give low values 1.03 | locus YJR043C, strain POL32, hits give low values 1.01 | locus YJR066W, strain TOR1, hits give low values 0.916 | locus YJR075W, strain HOC1, hits give low values 1.02
